Assay outcomes from PubChem BioAssay.
TTR transcr act: activators of transthyretin transcription | AID 1117267 | activation, % at 16.7 µM | SH-SY5Y TTR promoter Gaussia luciferase, luminescence; 100% = recombinant luciferase protein wells | actives 1.3% (n = 92,000);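 active means activation above the mean of all tested compounds plus 3 SD, cut at about 9.5% in these data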;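 further: cells exposed to compounds for one day before reading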
TTR inh HuH7: decreases TTR transcription in HuH7 cells in activator counter-screen; shares compounds with TTR transcr act; HuH7 TTR promoter-Gaussia luciferase reporter, luminescence; inhibition, % at 16.7 µM; actives 4% (n = 1,100);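 active means average inhibition above the solvent-only control wells' mean plus 3 SD, cut at about 15% in these data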;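 further: inhibitors lower well luminescence so higher value means more inhibition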
TTR act confirm: confirmation of human transthyretin transcription activators. shares compounds with TTR transcr act. SHSY5Y TTR promoter Gaussia luciferase, luminescence; 100% = purified Lucia enzyme wells, no cells. activation, % at 16.7 µM. 1,100 tested, under 10 active. AID 1117280;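 active means mean activation above a set limit taken from the earlier primary screen, cut at about 11% in these data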
Each line names hits and unclear results; the compound was inactive in the other large screens (follow-up assays come after a bar, where shown). The full list was thinned out, with hits kept by preference.

Cc1ccc(S(=O)(=O)N(C)C)cc1NC(=O)C1CCCC1	TTR transcr act 11 | TTR inh HuH7 inactive | TTR act confirm inactive
COC(=O)[C@H]1C[C@]2(C(C=C(C)C)S(=O)(=O)c3ccccc3)c3ccccc3N[C@H]2N1 (some centres undefined)	none
O=C(O)CCc1ccc(-c2ccccc2)n1NC(=O)c1ccco1	TTR transcr act 21.6 | TTR inh HuH7 inactive | TTR act confirm inactive
COc1ccc(-c2cc(=O)[nH]c(N3CCN(Cc4ccccc4)CC3)n2)cc1	none
COc1cccc2cc(C(C)N(CCCN3CCOCC3)C(=S)Nc3c(C)cccc3C)oc12 (centres undefined)	none
O=S1(=O)c2ccc(N3CCCC3)cc2Oc2ccccc2CN1Cc1cn(Cc2cccc(F)c2)nn1	none
CCCCn1c(N)c(N(CCC(C)C)C(=O)COC(=O)c2cccnc2SC)c(=O)[nH]c1=O	none
CCC(C)CCN1C(N(C)C)=NC[C@@H]1Cc1ccccc1 (some centres undefined)	none
CC(C)NC(=O)N(C)C[C@H]1Oc2ccc(NC(=O)Cn3cnnn3)cc2C(=O)N([C@H](C)CO)C[C@@H]1C	none
COc1ccccc1N(CC(=O)NCC1CCCO1)C(=O)CNS(=O)(=O)c1ccc(C)cc1 (centres undefined)	TTR transcr act 13 | TTR inh HuH7 inactive | TTR act confirm inactive
O=C(Nc1ccc(F)cc1)OC1CC2CC1[C@H]1CCCCN1C2 (some centres undefined)	none
O=c1cc(N2CCN(c3cccc(C(F)(F)F)c3)CC2)[nH]c(=O)n1-c1ccccc1	none
O=C(Nc1ccc(C(O)(C(F)(F)F)C(F)(F)F)cc1)c1ccc(Cl)cc1	none
Cc1ccccc1CN1CCN(S(=O)(=O)c2cccc3nsnc23)CC1	TTR transcr act 12 | TTR inh HuH7 inactive | TTR act confirm inactive
Cc1ccccc1OCCCSc1nc2ccccc2[nH]1	TTR transcr act 30.8 | TTR inh HuH7 inactive | TTR act confirm inactive
CC1CN(c2ccc(Oc3ccccc3)cc2)c2nc3c(c(=O)n(CC(N)=O)c(=O)n3C)n2C1 (centres undefined)	none
Cn1cnnc1SCC(=O)Nc1ccccc1	none
Cc1nn(-c2ccccc2)c(C)c1C(=O)NCCc1ccccc1	none
CCn1c(=O)c(C)nn2c3ccccc3nc12	none
Cc1coc2c(C)c3oc(=O)c4c(c3cc12)CCCC4	TTR transcr act 11.7 | TTR inh HuH7 inactive | TTR act confirm inactive
Cc1ccnc2c(N3C(=O)C4C5C=CC(C5)C4C3=O)cccc12 (centres undefined)	TTR transcr act 9.8 | TTR inh HuH7 inactive | TTR act confirm inactive
COc1ccc(CN2C(=O)CN(S(C)(=O)=O)CC2(C)c2nnnn2C2CCCCC2)cc1 (centres undefined)	none
CN(C)CCCNC(=O)C[C@@H]1CC[C@@H]2[C@H](COc3ccc(NC(=O)c4cccc(F)c4)cc3C(=O)N2C)O1	none
Cc1cccc(C(=O)NC(=S)NC(C)c2ccccc2)c1 (centres undefined)	none
CC(=O)c1cccc(N2C(=NC(=O)CCc3ccccc3)SC3CS(=O)(=O)CC32)c1 (centres undefined)	none
NNC(=O)c1nn(-c2ccc(Cl)cc2)cc1O	none
CC(C)c1cccc(O)c(=O)c1	TTR transcr act 10 | TTR inh HuH7 inactive | TTR act confirm inactive
COC(=O)[C@]12C[C@H](CC(=O)N3CCSCC3)C(=O)N(Cc3cccc4ccccc34)C1=C[C@H](C(C)(C)C)O[C@@H]2C	none
Oc1ccc(-c2nn[nH]n2)c2cccnc12	none
COc1ccc(CN[C@@H]2CC[C@@]34CCCN3C(=O)CCC[C@H]4C2)cc1	none
C[C@@H]1[C@H](c2ccccc2)OC(O)([C@H](Cc2ccccc2)NC(=O)OC(C)(C)C)CN1C (some centres undefined)	none
CCn1cnc2c1c(=O)n(CC(=O)Nc1ccc3c(c1)OC(F)(F)O3)c(=O)n2Cc1ccccc1	none
CCOC(=O)c1ccccc1NC(=O)C(C)Oc1ccccc1 (centres undefined)	none
CCCCCCCCN1C(=O)[C@@H](CC(=O)NCc2cccc(C(F)(F)F)c2)C[C@@]2(C(=O)OC)C1=C[C@H](COCc1ccccc1)O[C@@H]2C	none
Cc1onc(C(=O)N2CCN(C(c3ccc(F)cc3)c3ccc(F)cc3)CC2)c1[N+](=O)[O-]	none
Cc1cc([N+](=O)[O-])nn1CC(=O)Nc1ccc(F)cc1	none
O=S1(=O)c2ccc(N3CC[C@@H](O)C3)cc2O[C@H]2CCN1C2	none
C[C@H]1[C@@H](NC(=O)C2CCC2)CC[C@@]23CCCN2C(=O)CCC[C@@H]13	none
O=C(CSc1nc2ccccc2o1)NCC1CCCO1 (centres undefined)	none
CCN=C1SC(C(=O)Nc2cc(Cl)cc(Cl)c2)CC(=O)N1CC (centres undefined)	none
CCOC(=O)C1=C[C@@H](C(C)(C)C)N(S(=O)(=O)c2ccc([N+](=O)[O-])cc2)[C@H]1c1ccccc1	none
COC(=O)[C@]12C[C@H](CC(=O)N3CCSCC3)C(=O)N(CCc3ccc(OC)c(OC)c3)C1=C[C@H](COCc1ccccc1)O[C@@H]2C	none
C=CC[C@@H]1NN2C(=O)[C@@H](C)[C@@H]3c4ccccc4C=NN3[C@@H]2c2ccccc21	none
Brc1cccc(Cn2ccc3ccc(-c4ccc5ccn(Cc6cccc(Br)c6)c5c4)cc32)c1	none
COC(=O)[C@H](C)NC(=O)[C@@H]1CCCN1C(=O)CNP(=O)(OCc1ccccc1)OCc1ccccc1	none
COC(=O)[C@]12C[C@H](CC(=O)NCc3cccc4ccccc34)C(=O)N(Cc3cccc4ccccc34)C1=C[C@H](C1CCCC1)O[C@@H]2C	none
Cc1ccc(S(=O)(=O)NC[C@H]2CN(S(=O)(=O)c3ccc(C)cc3)[C@@H](Cc3ccccc3)CO2)cc1	none
COc1ccc2cc(C(=O)NC3CCCCC3)c(=O)oc2c1	TTR transcr act 11 | TTR inh HuH7 inactive | TTR act confirm inactive
O=C(O)CSCC(=O)Nc1cccc2ccccc12	TTR transcr act 10.0 | TTR inh HuH7 inactive | TTR act confirm inactive
O=C(c1ccccc1Oc1ccccc1)N1CCC(Oc2cccnc2)CC1	none
Cc1noc(NS(=O)(=O)c2ccc(NC(=O)c3ccc(F)cc3)cc2)c1C	none
CCc1cccc(C)c1NC(=O)CN1C(=O)NC(CCc2ccccc2)C1=O (centres undefined)	TTR transcr act 15 | TTR inh HuH7 inactive | TTR act confirm inactive
CN(C)CCNCc1ccccc1OC1CCCC1	TTR transcr act 21.0 | TTR inh HuH7 inactive | TTR act confirm inactive
COc1ccc(-n2c(SCC(=O)Nc3nccs3)nc3c(c2=O)SCC3)cc1	none
O=C(Nc1ccc(C(O)(C(F)(F)F)C(F)(F)F)cc1)c1ccccc1C(F)(F)F	none
CCOc1ccc(S(=O)(=O)n2ccc(C)n2)cc1	none
O=C(NCCc1nc2ccccc2n1CCOc1cc(F)ccc1F)C1CCCCC1	none
CN(CCc1ccccc1)C(=O)c1cccc(NC(=O)Cc2cccc(NC(=O)C3CCN(C(=O)C4CCC4)CC3)c2)c1	none
COc1cc(C(=O)NC(=S)Nc2ccc3ccccc3c2)cc(OC)c1OC	none
COc1ccc(C(=O)Nc2ccc(C(=O)N3CCCC3)cc2)cc1[N+](=O)[O-]	none
CC(/C=C1\SC(=S)N(C(C(=O)O)c2ccccc2)C1=O)=C\c1ccccc1 (centres undefined)	none
O=C(CN1CCN(CC(=O)Nc2ccc(Cl)cc2)CC1)Nc1ccc(F)cc1	TTR transcr act 11 | TTR inh HuH7 inactive | TTR act confirm inactive
Cc1ccc(NC(=O)CN(C)C(=O)COc2c(Cl)cc(Cl)c3ccc(C)nc23)cc1	TTR transcr act 13 | TTR inh HuH7 inactive | TTR act confirm inactive
COC[C@@H]1CCCN1c1cccc2c1S(=O)(=O)N(C1CC1)CC[C@@H](C)O2	none
CC(C)CNC(=O)OCc1cn(Cc2ccc(C(F)(F)F)cc2)nn1	none
Cc1cc(C)c2c(N)c3cccc(C)c3nc2n1	TTR transcr act 11.9 | TTR inh HuH7 inactive | TTR act confirm inactive
